What all share (set-up): scale not given: direction of the effect not stated beside the values
In assay [1] the target is Protein translocase subunit SecA (Escherichia coli (strain K12)) (UniProt P10408). Kind of assay: Assay to Identify E. coli SecA ATPase Inhibitors. To be noted: 30 µM. The assay is classed as functional.
The target of assay [2] is T1, Ubiquitin-activating enzyme e1, putative (Leishmania donovani (strain BPK282A1)) (UniProt E9BSI1).
T1 sequence (whole entry): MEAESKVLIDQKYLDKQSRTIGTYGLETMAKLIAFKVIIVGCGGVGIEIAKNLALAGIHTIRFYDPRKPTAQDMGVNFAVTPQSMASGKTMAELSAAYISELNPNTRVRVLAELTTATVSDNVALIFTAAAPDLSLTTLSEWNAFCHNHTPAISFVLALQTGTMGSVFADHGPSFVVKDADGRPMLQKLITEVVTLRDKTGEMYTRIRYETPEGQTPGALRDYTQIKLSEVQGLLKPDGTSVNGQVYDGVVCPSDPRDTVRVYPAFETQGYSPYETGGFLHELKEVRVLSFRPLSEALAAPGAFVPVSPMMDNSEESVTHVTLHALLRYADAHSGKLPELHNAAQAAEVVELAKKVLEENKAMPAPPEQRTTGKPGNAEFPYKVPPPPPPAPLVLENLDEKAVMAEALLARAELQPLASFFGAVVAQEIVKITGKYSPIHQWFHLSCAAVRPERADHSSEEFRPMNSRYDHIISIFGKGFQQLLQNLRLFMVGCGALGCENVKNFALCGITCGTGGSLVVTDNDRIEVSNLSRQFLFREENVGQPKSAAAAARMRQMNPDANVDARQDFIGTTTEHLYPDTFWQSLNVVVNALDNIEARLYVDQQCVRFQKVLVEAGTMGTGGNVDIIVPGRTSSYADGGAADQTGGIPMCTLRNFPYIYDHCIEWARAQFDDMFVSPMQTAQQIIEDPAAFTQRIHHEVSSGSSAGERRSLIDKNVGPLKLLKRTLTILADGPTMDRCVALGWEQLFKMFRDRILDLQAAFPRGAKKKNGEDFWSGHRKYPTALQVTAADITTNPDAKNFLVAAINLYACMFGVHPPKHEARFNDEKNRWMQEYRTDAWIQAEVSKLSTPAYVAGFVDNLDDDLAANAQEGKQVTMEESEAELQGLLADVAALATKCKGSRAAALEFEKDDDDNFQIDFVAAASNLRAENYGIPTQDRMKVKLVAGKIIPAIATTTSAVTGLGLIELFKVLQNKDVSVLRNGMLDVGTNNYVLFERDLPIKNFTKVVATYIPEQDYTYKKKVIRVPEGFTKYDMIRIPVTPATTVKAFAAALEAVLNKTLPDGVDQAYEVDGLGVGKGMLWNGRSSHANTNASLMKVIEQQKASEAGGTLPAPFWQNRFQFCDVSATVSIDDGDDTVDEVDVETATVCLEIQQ
Nature of the assay: Leishmania donovani Ubiquitin Activating Enzyme (LdE1). It counts as functional. To be noted: 30 µM.

Assay [3] deals with Sialic acid-binding Ig-like lectin 9 (Homo sapiens) (UniProt Q9Y336). Nature of the assay: Hs-Siglec9 ALPHAscreen SOP 20170721. To be noted: 10 µM.
The next assay deals with Trypanosoma cruzi. Kind of assay: Trypanosoma cruzi phosphomannomutase and mannose-1-phosphate guanylyltransferase assay. The assay is classed as functional. To be noted: 10 µM.
Assay [4] addresses T2, Arginase-2, mitochondrial (Homo sapiens) (UniProt P78540).
T2 sequence (whole entry): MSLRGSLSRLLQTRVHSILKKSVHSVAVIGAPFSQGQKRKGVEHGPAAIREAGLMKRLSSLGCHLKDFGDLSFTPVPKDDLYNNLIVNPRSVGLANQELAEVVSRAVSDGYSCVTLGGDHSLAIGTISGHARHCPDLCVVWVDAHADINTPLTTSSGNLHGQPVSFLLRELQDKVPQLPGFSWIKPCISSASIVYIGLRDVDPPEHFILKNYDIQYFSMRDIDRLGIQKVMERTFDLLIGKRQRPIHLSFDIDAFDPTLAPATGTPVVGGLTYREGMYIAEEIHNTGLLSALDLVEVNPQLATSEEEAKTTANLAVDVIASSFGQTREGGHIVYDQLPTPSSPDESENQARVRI
Kind of assay: in vitro enzyme assay to detect the production of urea directly proportional to the activity of Arginase II. Further: in the data most compounds retested in dose-response had high values. It counts as functional. The conditions noted are these: 33.3 µM.

Assay [5] deals with T3, Proteasome subunit beta (Trypanosoma cruzi) (UniProt O96673).
T3 sequence (whole entry): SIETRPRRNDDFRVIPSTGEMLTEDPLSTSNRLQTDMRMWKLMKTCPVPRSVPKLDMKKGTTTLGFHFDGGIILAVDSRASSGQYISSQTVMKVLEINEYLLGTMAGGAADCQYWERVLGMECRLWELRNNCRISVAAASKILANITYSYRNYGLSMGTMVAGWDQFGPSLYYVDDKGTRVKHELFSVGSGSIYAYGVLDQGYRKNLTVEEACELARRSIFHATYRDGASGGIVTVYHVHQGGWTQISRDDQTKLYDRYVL
Kind of assay: Trypanosoma cruzi proteasome chymotrypsin-like activity (TcProtChymo) assay. Further: in the data most compounds retested in dose-response had high values. The assay is classed as functional. The conditions noted are these: 9.37 µM.

The species entered for another assay is Homo sapiens. Nature of the assay: To identify inhibition of the IFN signalling (Jak-Stat) pathway via expression of an eGFP reporter gene under the control of an IFN-stimulated response element (ISRE) containing MxA promoter. It counts as functional. The conditions noted are these: 30 µM. For orientation: A reporter such as luciferase makes a cellular process visible.

In assay [6] the target is T4, Tyrosyl-tRNA synthetase, putative (Trypanosoma cruzi (strain CL Brener)) (UniProt Q4DSP6).
T4 sequence (whole entry): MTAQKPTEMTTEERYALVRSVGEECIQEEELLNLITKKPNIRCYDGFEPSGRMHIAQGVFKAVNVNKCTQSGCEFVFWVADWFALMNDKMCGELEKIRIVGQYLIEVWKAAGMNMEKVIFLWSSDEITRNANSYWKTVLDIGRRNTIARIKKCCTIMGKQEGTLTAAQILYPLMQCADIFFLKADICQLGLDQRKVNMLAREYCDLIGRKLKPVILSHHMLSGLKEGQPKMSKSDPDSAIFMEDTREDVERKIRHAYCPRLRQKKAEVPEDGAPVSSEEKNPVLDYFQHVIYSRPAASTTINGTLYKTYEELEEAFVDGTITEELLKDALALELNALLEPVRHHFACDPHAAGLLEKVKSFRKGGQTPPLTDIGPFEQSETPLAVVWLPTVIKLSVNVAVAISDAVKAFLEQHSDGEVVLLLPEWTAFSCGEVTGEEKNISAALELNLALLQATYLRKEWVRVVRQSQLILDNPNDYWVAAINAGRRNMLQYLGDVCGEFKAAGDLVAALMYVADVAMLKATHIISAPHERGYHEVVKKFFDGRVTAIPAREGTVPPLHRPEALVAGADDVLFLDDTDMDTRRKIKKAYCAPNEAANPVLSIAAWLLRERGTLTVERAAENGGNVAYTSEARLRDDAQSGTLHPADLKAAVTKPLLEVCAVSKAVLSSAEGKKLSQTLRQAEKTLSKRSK
Nature of the assay: Trypanosoma cruzi tyrosyl tRNA synthetase (TcYRS) _High Tyrosine SOP. Further: in the data most compounds retested in dose-response had high values. The conditions noted are these: 30 µM. It counts as functional.

In assay [7] the target is T4, Tyrosyl-tRNA synthetase, putative (Trypanosoma cruzi (strain CL Brener)). Kind of assay: Trypanosoma cruzi tyrosyl tRNA synthetase (TcYRS) SOP. The assay is classed as functional. To be noted: 30 µM.
The target in assay [8] is Chromo domain-containing protein 1 (Saccharomyces cerevisiae (strain ATCC 204508 / S288c) (Baker's yeast)) (UniProt P32657). Kind of assay: ScCHD-1 Enzyme Inhibition Assay. Further: in the data most compounds retested in dose-response had high values. The assay is classed as functional. To be noted: 30 µM.

From ChEMBL document CHEMBL3988442, “University of Dundee, Small-Polar-MMV Screening Library” (2021) come the findings set out here.

For part of these data: Results with a measured potency or affinity are listed apart.

Protein translocase subunit SecA (Escherichia coli (strain K12)), sequence (P10408 whole entry): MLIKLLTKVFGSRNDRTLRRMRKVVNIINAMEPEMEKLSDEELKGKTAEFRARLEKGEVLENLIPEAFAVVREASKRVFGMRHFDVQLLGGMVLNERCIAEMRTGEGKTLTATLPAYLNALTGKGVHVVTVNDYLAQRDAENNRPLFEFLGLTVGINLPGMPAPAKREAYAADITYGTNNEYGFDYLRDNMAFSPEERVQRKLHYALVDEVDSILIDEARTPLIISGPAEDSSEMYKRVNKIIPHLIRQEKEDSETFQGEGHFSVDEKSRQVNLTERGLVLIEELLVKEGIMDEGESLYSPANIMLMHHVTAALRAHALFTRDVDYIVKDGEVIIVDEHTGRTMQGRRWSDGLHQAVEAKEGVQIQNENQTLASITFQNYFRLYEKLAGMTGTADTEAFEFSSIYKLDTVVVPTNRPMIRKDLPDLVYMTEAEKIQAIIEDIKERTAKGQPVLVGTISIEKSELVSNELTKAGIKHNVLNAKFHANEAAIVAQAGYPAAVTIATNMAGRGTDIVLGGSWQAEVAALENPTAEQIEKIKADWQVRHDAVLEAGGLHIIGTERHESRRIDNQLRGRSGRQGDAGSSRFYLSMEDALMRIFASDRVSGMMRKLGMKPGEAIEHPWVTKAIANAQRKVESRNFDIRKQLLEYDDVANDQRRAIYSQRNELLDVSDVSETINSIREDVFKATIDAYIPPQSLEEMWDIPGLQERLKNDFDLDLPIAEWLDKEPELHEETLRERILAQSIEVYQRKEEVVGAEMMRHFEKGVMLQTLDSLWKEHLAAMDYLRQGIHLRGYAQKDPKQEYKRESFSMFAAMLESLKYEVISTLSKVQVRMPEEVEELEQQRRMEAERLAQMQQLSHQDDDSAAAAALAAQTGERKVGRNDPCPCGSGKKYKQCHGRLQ
Chromo domain-containing protein 1 (Saccharomyces cerevisiae (strain ATCC 204508 / S288c) (Baker's yeast)), sequence (P32657 whole entry, the tested form may be a part): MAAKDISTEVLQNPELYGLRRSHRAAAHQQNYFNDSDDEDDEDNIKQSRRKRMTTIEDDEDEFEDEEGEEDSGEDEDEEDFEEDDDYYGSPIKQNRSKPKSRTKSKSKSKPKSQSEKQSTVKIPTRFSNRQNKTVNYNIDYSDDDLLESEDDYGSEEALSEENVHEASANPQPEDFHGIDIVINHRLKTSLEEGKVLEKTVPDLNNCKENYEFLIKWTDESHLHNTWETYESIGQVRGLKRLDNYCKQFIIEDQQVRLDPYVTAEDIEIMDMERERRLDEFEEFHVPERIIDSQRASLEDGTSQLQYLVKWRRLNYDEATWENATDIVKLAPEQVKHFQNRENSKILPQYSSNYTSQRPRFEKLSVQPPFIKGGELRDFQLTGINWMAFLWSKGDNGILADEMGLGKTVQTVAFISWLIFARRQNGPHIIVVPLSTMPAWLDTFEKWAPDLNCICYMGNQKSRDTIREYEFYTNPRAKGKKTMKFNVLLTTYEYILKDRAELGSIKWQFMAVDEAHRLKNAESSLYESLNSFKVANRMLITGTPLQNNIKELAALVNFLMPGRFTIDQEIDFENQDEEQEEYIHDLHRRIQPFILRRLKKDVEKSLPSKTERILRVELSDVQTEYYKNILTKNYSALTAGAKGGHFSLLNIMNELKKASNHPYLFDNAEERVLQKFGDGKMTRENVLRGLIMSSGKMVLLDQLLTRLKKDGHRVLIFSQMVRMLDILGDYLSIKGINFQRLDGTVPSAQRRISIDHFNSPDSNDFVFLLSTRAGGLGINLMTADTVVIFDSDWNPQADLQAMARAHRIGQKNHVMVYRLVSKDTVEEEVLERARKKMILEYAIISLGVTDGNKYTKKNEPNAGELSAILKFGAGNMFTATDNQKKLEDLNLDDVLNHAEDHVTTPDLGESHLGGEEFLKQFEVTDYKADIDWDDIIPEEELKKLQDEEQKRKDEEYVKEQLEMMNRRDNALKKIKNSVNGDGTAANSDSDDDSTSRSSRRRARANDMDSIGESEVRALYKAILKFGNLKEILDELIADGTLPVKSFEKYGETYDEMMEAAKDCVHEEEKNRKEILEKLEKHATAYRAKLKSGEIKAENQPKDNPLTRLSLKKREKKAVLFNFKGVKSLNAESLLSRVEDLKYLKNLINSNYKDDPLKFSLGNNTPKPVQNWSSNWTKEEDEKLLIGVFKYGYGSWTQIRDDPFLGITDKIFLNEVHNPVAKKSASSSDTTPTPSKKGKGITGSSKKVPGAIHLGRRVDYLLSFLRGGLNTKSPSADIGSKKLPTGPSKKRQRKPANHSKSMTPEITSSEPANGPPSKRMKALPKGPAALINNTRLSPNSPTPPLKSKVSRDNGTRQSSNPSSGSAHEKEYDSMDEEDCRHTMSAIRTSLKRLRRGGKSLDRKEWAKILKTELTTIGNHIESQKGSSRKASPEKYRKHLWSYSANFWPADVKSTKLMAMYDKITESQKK
Sialic acid-binding Ig-like lectin 9 (Homo sapiens), sequence (Q9Y336 whole entry): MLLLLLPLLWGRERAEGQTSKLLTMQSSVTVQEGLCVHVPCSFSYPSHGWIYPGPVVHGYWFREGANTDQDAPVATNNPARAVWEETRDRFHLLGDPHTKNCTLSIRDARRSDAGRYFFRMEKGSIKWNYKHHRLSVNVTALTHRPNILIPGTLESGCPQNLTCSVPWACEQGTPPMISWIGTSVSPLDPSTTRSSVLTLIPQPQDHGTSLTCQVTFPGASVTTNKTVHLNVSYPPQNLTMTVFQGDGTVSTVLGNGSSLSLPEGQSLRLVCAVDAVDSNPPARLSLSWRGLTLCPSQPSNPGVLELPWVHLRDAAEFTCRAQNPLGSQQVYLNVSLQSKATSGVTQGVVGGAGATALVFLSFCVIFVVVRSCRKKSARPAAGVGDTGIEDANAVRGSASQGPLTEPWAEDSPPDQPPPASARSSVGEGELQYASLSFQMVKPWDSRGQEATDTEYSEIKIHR

For the molecule `CNC(=O)CN(C)c1nc(-c2ccncc2)nc2c1CCN(C(C)=O)C2`, the Percent Effect in [1] is -7.13%; in assay [2], 0%; in assay [3], 0.927%; with Trypanosoma cruzi, -1.07%; in assay [4], 2.45%; in [5], 9.59%. Besides, the Percent Effect in the assay listed under Homo sapiens was -4.34%; in assay [6], 1.6%; in assay [7] it was 7.32%; in assay [8], -3.67%.

Regarding `CC(Cn1cccn1)NC(=O)N1CCN(Cc2cccs2)CC1` (stereo not given), the Percent Effect in assay [1] is -1.74%; in [2] it was 18.7%; in assay [3], -3.71%; with Trypanosoma cruzi, 5.42%; in assay [4], -3.1%; in assay [5], 17.4%. The Percent Effect in the assay filed under Homo sapiens was 12.5%; in assay [6] it was 2.63%; in [7], 12.8%; in assay [8], 71.3%.

For `Nc1cc(CCC2CN(Cc3ccc(C(=O)O)cc3)CCO2)ccn1` (stereo not given), the Percent Effect in assay [1] was -3.81%; in [2], 9.33%; in assay [3] it was -7.05%; with Trypanosoma cruzi it was -5.72%; in [4], -1.77%; in assay [5], 13%. The Percent Effect in the assay listed under Homo sapiens is 12.6%; in [6], -1.06%; in assay [7] it was 2.5%; in assay [8], -22%.

As to `c1ccc(OCc2ccncc2)c(CNC2CCc3ncnn3C2)c1` (stereo not given), the Percent Effect in assay [1] is 1.01%; in [2], 17.9%; in assay [3], -16.6%; in the assay with Trypanosoma cruzi it was -0.845%; in assay [4], 10.7%; in [5] it was 11.5%. Further, the Percent Effect was 20% in the assay filed under Homo sapiens, 7.18% in assay [6], 18.1% in assay [7] and -0.669% in [8].

With `CC(NC(=O)CCn1cncn1)c1nnc2n1CCCCC2` (stereo not given), the Percent Effect is -3.71% in [1]; 20.8% in [2]; 8.71% in [3]; 5.04% with Trypanosoma cruzi; 10.4% in assay [4]; 1.93% in assay [5]. Also, the Percent Effect in the assay filed under Homo sapiens is 17.2%; in [6] it was 3.92%; in [7], 18.8%; in [8], -8.72%.

For the molecule `CC(C)c1nn(C)c(N2CCOCC2)c1CNCC(=O)N(C)C`, the Percent Effect in [1] was -2.05%; in [2], 12.8%; in [3], -8.89%; in the assay on Trypanosoma cruzi, 1.22%; in [4], 3.69%; in assay [5], 10.5%. For the same molecule, the Percent Effect in the assay listed under Homo sapiens was -5.7%; in assay [6] it was 7.18%; in assay [7] it was 22.9%; in [8] it was -5.02%.

Regarding `Cc1cc(C)n(CC2CCCN2CCCS(N)(=O)=O)n1` (stereo not given), the Percent Effect was -1.45% in assay [1]; 10.3% in assay [2]; -5.77% in [3]; 7.61% in the assay with Trypanosoma cruzi; 4.1% in assay [4]; 18.3% in assay [5]. For the same molecule, the Percent Effect in the assay filed under Homo sapiens was 20.4%; in assay [6], 3.35%; in [7], 18.1%; in assay [8] it was -2.57%.

As for `COC(=O)COc1nc(CC(C)C)c2c(c1C#N)CCCC2`, the Percent Effect was -4.25% in [1]; 2.7% in [2]; -5.64% in [3]; -7.86% in the assay on Trypanosoma cruzi; -5.94% in [4]; 10.6% in assay [5]. Besides, the Percent Effect in the assay listed under Homo sapiens was 38.2%; in assay [6], -2.66%; in [7] it was 4.88%; in assay [8], -4.12%.

Take `CCOc1ccc(Cl)c(C(=O)NCc2ccc(C(=O)NC)cc2)n1`: the Percent Effect was -5.52% in [1]; 15.4% in [2]; -5.92% in assay [3]; 4.79% in the assay with Trypanosoma cruzi; 4.92% in assay [4]; 8.62% in assay [5]. Further, the Percent Effect in the assay filed under Homo sapiens came to 9.74%; in assay [6], 5.26%; in assay [7], 20.5%; in [8], 0.666%.

With `CCN1CCN(CC(C)(O)c2cccc(C(F)(F)F)c2)CC1` (stereo not given), the Percent Effect is -5.15% in assay [1]; 5.2% in [2]; 14.6% in assay [3]; -3.92% in the assay on Trypanosoma cruzi; -3.48% in assay [4]; 0.175% in assay [5]. The Percent Effect in the assay filed under Homo sapiens is -14.6%; in assay [6] it was 2.94%; in assay [7], -2.35%; in [8], -0.754%.

Consider `CCC(NC(N)=O)c1ccccc1OCC(=O)N1CCCC1` (stereo not given), for which the Percent Effect in [1] was -1.4%; in assay [2] it was 10.3%; in [3], -13.8%; with Trypanosoma cruzi, -4.41%; in assay [4] it was -4.92%; in assay [5] it was 9.81%. The Percent Effect is 16.9% in the assay listed under Homo sapiens, 5.26% in assay [6], 18.1% in [7] and -6% in [8].

`CC(=O)N1CCC2(CC1)C(=O)N(CC1CC1)c1ccccc12`: the Percent Effect in assay [1] is -5.06%; in [2], 9.09%; in [3] it was -0.719%; with Trypanosoma cruzi, -3.56%; in [4] it was 5.48%; in assay [5], 10.6%. For the same molecule, the Percent Effect in the assay filed under Homo sapiens is 6.99%; in [6], 3.87%; in assay [7], 7.5%; in [8], -7.42%.
